Ten molecules from PubChem BioAssay (NCI) can be followed below.

Molecules are shown by their SMILES. About 79,000 compounds went through this panel and 15% of them were active in at least one assay; those are over-represented in the sample as a whole. A number with no mark means an inactive call. Active and inactive are the calls of the source. Rule as the data show it: active = growth inhibition above about 70%; inactive = the rest.

Experiment [1] in a line: NCI Yeast Anticancer Drug Screen. Data for the rad50 strain (AID 155).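 Also: 0% = growth of vehicle-only cultures of the same strain.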 The settings on record: S. cerevisiae rad50 strain growth inhibition, active compounds read high. The method in brief:
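Vehicle-treated cultures provide the reference for the growth inhibition reported for compound-exposed, repair-deficient yeast.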

Experiment [2] is described as follows: NCI Yeast Anticancer Drug Screen. Data for the mec2-1 strain (AID 157). The settings on record: S. cerevisiae mec2-1 strain, active compounds read high. A digest of the protocol:
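Vehicle-treated cultures served as reference for growth inhibition of compound-exposed mec2-1 yeast.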

A short description of experiment [3]: NCI Yeast Anticancer Drug Screen. Data for the sgs1 mgt1 strain (AID 161).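 Also: 0% = growth of cultures given vehicle only.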 The settings on record: S. cerevisiae sgs1 mgt1 strain, active compounds read high. A digest of the protocol: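 Mutant yeast exposed to compound; growth scored against vehicle-only wells.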
A short description of experiment [4]: NCI Yeast Anticancer Drug Screen. Data for the cln2 rad14 strain (AID 165).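 Also: 0% = growth equal to vehicle treated cultures.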 The settings on record: S. cerevisiae cln2 rad14 strain, active compounds read high. A digest of the protocol:
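Each compound was tested on cln2 rad14 yeast. Inhibition of growth was calculated against vehicle-exposed controls.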

Experiment [5] is described as follows: NCI Yeast Anticancer Drug Screen. Data for the bub3 strain (AID 167). The settings on record: S. cerevisiae bub3 mutant strain, active compounds read high. The method in brief:
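Mutant yeast screening strain plus compound; vehicle-treated cultures serve as the 0% inhibition reference.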

A short description of experiment [6]: NCI Yeast Anticancer Drug Screen. Data for the mlh1 rad18 strain (AID 175). Particulars: S. cerevisiae mlh1 rad18 strain growth inhibition, active compounds read high. A digest of the protocol:
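Vehicle-treated cultures served as the reference for growth inhibition in a yeast strain carrying DNA damage repair alterations exposed to each compound.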

The mark [7] stands for this setting: at 5.0 µM (retest, dose inferred, filed as 0.5).
Where [8] appears, read: at 50.0 µM (retest, dose inferred, filed as 5.0).

For `Cn1c(-c2ccc(/C=N/NC(=S)N/N=C/c3ccc(-c4c[n+]5ccsc5n4C)cc3)cc2)c[n+]2ccsc12`, the growth inhibition in experiment [1] (setting [7]) is 72% (active); in experiment [1] (setting [8]), 95% (active); in experiment [1] (at 50.0 µM) it was 88.6% (active); in experiment [2] (setting [7]), 66%; in experiment [2] (setting [8]), 98% (active); in experiment [2] (at 50.0 µM), 91.2% (active). The growth inhibition in experiment [3] (setting [7]) is 73% (active); in experiment [3] (setting [8]), 98% (active); in experiment [3] (at 50.0 µM), 91.4% (active); in experiment [4] (setting [7]) it was 34%; in experiment [4] (setting [8]) it was 91% (active); in experiment [4] (at 50.0 µM), 86.4% (active). For the same molecule, the growth inhibition is 60% in experiment [5] (setting [7]); 89% (active) in experiment [5] (setting [8]); 90.3% (active) in experiment [5] (at 50.0 µM); 72% (active) in experiment [6] (setting [7]); 97% (active) in experiment [6] (setting [8]); 88% (active) in experiment [6] (at 50.0 µM).

On to `O=C1OCC2=C1C(c1ccc(Cl)cc1)c1cc3c(cc1O2)OCO3` (stereo not given), for which the growth inhibition is 8% in experiment [1] (setting [7]); 10% in experiment [1] (setting [8]); -23.4% in experiment [1] (at 50.0 µM); 9% in experiment [2] (setting [7]); 8% in experiment [2] (setting [8]); -20.4% in experiment [2] (at 50.0 µM). For the same molecule, the growth inhibition in experiment [3] (setting [7]) is 4%; in experiment [3] (setting [8]) it was 16%; in experiment [3] (at 50.0 µM), -5.5%; in experiment [4] (setting [7]), 2%; in experiment [4] (setting [8]) it was 18%; in experiment [4] (at 50.0 µM) it was 19.4%. The growth inhibition in experiment [5] (setting [7]) is 17%; in experiment [5] (setting [8]), 21%; in experiment [5] (at 50.0 µM), 6.15%; in experiment [6] (setting [7]), 17%; in experiment [6] (setting [8]), 7%; in experiment [6] (at 50.0 µM), -15.8%.

Regarding `O=C(CBr)N1c2ccccc2S(=O)(=O)c2ccc3ccccc3c21`, the growth inhibition in experiment [1] (setting [7]) is 36%; in experiment [1] (setting [8]) it was 97% (active); in experiment [1] (at 50.0 µM) it was 79.5% (active); in experiment [2] (setting [7]) it was 49%; in experiment [2] (setting [8]) it was 98% (active); in experiment [2] (at 50.0 µM) it was 87% (active). Moreover, the growth inhibition in experiment [3] (setting [7]) is 66%; in experiment [3] (setting [8]), 98% (active); in experiment [3] (at 50.0 µM), 81.2% (active); in experiment [4] (setting [7]), 36%; in experiment [4] (setting [8]), 96% (active); in experiment [4] (at 50.0 µM), 64.5%. The growth inhibition in experiment [5] (setting [7]) is 79% (active); in experiment [5] (setting [8]), 97% (active); in experiment [5] (at 50.0 µM) it was 76.5% (active); in experiment [6] (setting [7]) it was 79% (active); in experiment [6] (setting [8]), 97% (active); in experiment [6] (at 50.0 µM), 89.8% (active).

Turning to `NC(=S)C(=S)N/C=C/c1nc2ccccc2[nH]c1=O`, the growth inhibition in experiment [1] (setting [7]) was -19%; in experiment [1] (setting [8]) it was 98% (active); in experiment [1] (at 50.0 µM) it was 89.8% (active); in experiment [2] (setting [7]) it was -25%; in experiment [2] (setting [8]), 99% (active); in experiment [2] (at 50.0 µM) it was 92.7% (active). For the same molecule, the growth inhibition in experiment [3] (setting [7]) was -13%; in experiment [3] (setting [8]) it was 97% (active); in experiment [3] (at 50.0 µM), 91.7% (active); in experiment [4] (setting [7]) it was -11%; in experiment [4] (setting [8]), 98% (active); in experiment [4] (at 50.0 µM), 89.3% (active). In addition, the growth inhibition in experiment [5] (setting [7]) was -7%; in experiment [5] (setting [8]), 99% (active); in experiment [5] (at 50.0 µM), 90.7% (active); in experiment [6] (setting [7]) it was -6%; in experiment [6] (setting [8]), 98% (active); in experiment [6] (at 50.0 µM) it was 89.4% (active).

On to `Fc1ccc(NC2=NCCN=C(Nc3ccc(F)cc3)SS2)cc1`, for which the growth inhibition in experiment [1] (setting [7]) was 0%; in experiment [1] (setting [8]), 70% (active); in experiment [1] (at 50.0 µM) it was 85% (active); in experiment [2] (setting [7]) it was 6%; in experiment [2] (setting [8]), 66%; in experiment [2] (at 50.0 µM) it was 86.5% (active). Moreover, the growth inhibition in experiment [3] (setting [7]) was 4%; in experiment [3] (setting [8]), 69%; in experiment [3] (at 50.0 µM), 86% (active); in experiment [4] (setting [7]), -9%; in experiment [4] (setting [8]), 77% (active); in experiment [4] (at 50.0 µM), 69.8%. Further, the growth inhibition in experiment [5] (setting [7]) was 6%; in experiment [5] (setting [8]) it was 76% (active); in experiment [5] (at 50.0 µM), 88% (active); in experiment [6] (setting [7]), 29%; in experiment [6] (setting [8]), 85% (active); in experiment [6] (at 50.0 µM) it was 80.8% (active).

As for `Nc1ccccc1SC(/C=C/NNC1=NC(c2ccccc2)C(c2ccccc2)=NN1)c1ccccc1` (stereo not given), the growth inhibition in experiment [1] (setting [7]) was 43%; in experiment [1] (setting [8]) it was 43%; in experiment [1] (at 50.0 µM), 93% (active); in experiment [2] (setting [7]) it was 7%; in experiment [2] (setting [8]), 7%; in experiment [2] (at 50.0 µM), 93% (active). Further, the growth inhibition in experiment [3] (setting [7]) is 19%; in experiment [3] (setting [8]) it was 19%; in experiment [3] (at 50.0 µM), 91.5% (active); in experiment [4] (setting [7]), 29%; in experiment [4] (setting [8]), 29%; in experiment [4] (at 50.0 µM) it was 91.7% (active). Besides, the growth inhibition in experiment [5] (setting [7]) was 30%; in experiment [5] (setting [8]) it was 30%; in experiment [5] (at 50.0 µM), 93.3% (active); in experiment [6] (setting [7]) it was 11%; in experiment [6] (setting [8]), 11%; in experiment [6] (at 50.0 µM) it was 91.8% (active).

Regarding `Cn1cc(NC(=O)Nc2cc(C(=O)Nc3cc(C(=O)Nc4cc(S(=O)(=O)O)c5cc(S(=O)(=O)O)cc(S(=O)(=O)O)c5c4)n(C)c3)n(C)c2)cc1C(=O)Nc1cc(C(=O)Nc2cc(S(=O)(=O)O)c3cc(S(=O)(=O)O)cc(S(=O)(=O)O)c3c2)n(C)c1`, the growth inhibition in experiment [1] (setting [7]) was 35%; in experiment [1] (setting [8]), 90% (active); in experiment [1] (at 50.0 µM), 86% (active); in experiment [2] (setting [7]), 20%; in experiment [2] (setting [8]), 80% (active); in experiment [2] (at 50.0 µM), 66.8%. For the same molecule, the growth inhibition in experiment [3] (setting [7]) is 21%; in experiment [3] (setting [8]) it was 77% (active); in experiment [3] (at 50.0 µM), 64.2%; in experiment [4] (setting [7]), 32%; in experiment [4] (setting [8]), 48%; in experiment [4] (at 50.0 µM), 60.5%. In addition, the growth inhibition in experiment [5] (setting [7]) was 30%; in experiment [5] (setting [8]), 92% (active); in experiment [5] (at 50.0 µM), 77.5% (active); in experiment [6] (setting [7]), 26%; in experiment [6] (setting [8]), 83% (active); in experiment [6] (at 50.0 µM) it was 87% (active).

With `CCCCCC/C=C1\CCC(CN2CCOCC2)C1=O` (stereo not given), the growth inhibition in experiment [1] (setting [7]) is 53%; in experiment [1] (setting [8]), 96% (active); in experiment [1] (at 50.0 µM), 81.7% (active); in experiment [2] (setting [7]), 23%; in experiment [2] (setting [8]) it was 97% (active); in experiment [2] (at 50.0 µM) it was 52%. For the same molecule, the growth inhibition in experiment [3] (setting [7]) was 16%; in experiment [3] (setting [8]), 96% (active); in experiment [3] (at 50.0 µM), 79.7% (active); in experiment [4] (setting [7]) it was 25%; in experiment [4] (setting [8]) it was 79% (active); in experiment [4] (at 50.0 µM), 63%. For the same molecule, the growth inhibition is 48% in experiment [5] (setting [7]); 98% (active) in experiment [5] (setting [8]); 82.5% (active) in experiment [5] (at 50.0 µM); 59% in experiment [6] (setting [7]); 97% (active) in experiment [6] (setting [8]); 74.8% (active) in experiment [6] (at 50.0 µM).

For the molecule `Cc1ccc(NC2=CC(=O)C(NO)c3ccccc32)cc1` (stereo not given), the growth inhibition in experiment [1] (setting [7]) was 14%; in experiment [1] (setting [8]), 66%; in experiment [1] (at 50.0 µM) it was 38.6%; in experiment [2] (setting [7]), 19%; in experiment [2] (setting [8]) it was 66%; in experiment [2] (at 50.0 µM), 20.6%. Moreover, the growth inhibition in experiment [3] (setting [7]) was 16%; in experiment [3] (setting [8]), 68%; in experiment [3] (at 50.0 µM) it was 35.6%; in experiment [4] (setting [7]), 10%; in experiment [4] (setting [8]), 40%; in experiment [4] (at 50.0 µM), 44.5%. In addition, the growth inhibition is 21% in experiment [5] (setting [7]); 83% (active) in experiment [5] (setting [8]); 21.9% in experiment [5] (at 50.0 µM); 13% in experiment [6] (setting [7]); 79% (active) in experiment [6] (setting [8]); 60.5% in experiment [6] (at 50.0 µM).

Take `CCN(CC)C(=O)CCCCC(=O)OC(C)C`: the growth inhibition in experiment [1] (setting [7]) is 0%; in experiment [1] (setting [8]), -12%; in experiment [1] (at 50.0 µM), -2.2%; in experiment [2] (setting [7]), -2%; in experiment [2] (setting [8]), -2%; in experiment [2] (at 50.0 µM), -1.1%. Also, the growth inhibition in experiment [3] (setting [7]) was -6%; in experiment [3] (setting [8]), -12%; in experiment [3] (at 50.0 µM) it was -24%; in experiment [4] (setting [7]) it was -7%; in experiment [4] (setting [8]) it was -1%; in experiment [4] (at 50.0 µM), 86.2% (active). Besides, the growth inhibition in experiment [5] (setting [7]) was -3%; in experiment [5] (setting [8]), -10%; in experiment [5] (at 50.0 µM), -7.2%; in experiment [6] (setting [7]), -1%; in experiment [6] (setting [8]) it was -11%; in experiment [6] (at 50.0 µM) it was 21.9%.
